# Data: PubChem BioAssay AID651815 (National Center for Advancing Translational Sciences (NCATS), 2012)
# Screen size: about 2,100 compounds; about 1,100 (52%) were called active. Inconclusive results (about 29%) are left out. Calls come from the whole dose curve; as a rule, active = well fitted inhibition curve with a large enough effect; inconclusive = small, poorly fitted or top-dose-only effect; inactive = no such curve, though single readings can be large or run the other way. So high a share suggests a set chosen from earlier hits. Some of the results follow.
# Target: DNA dC->dU-editing enzyme APOBEC-3F (Homo sapiens) (UniProt Q8IUX4)
# Assay: qHTS for inhibitors of Vif-A3F interactions: Cherry picks counterscreen; note: nearly all actives have a fitted effect of over 65% in size
# Settings: HeLa A3F-eYFP/Vif cells, eYFP fluorescence, 24 h; series mostly up to 46.1 µM
# In short: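 HeLa cells stably expressing A3F-eYFP and Vif, cultured overnight, then treated 24 h at 37 degrees C with compounds at several concentrations; yellow fluorescence (488 nm Ex/500-530 nm Em) imaged on Acumen; MG132 positive control.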
# Potency is the fitted concentration of half-maximal effect.
# Sequence of DNA dC->dU-editing enzyme APOBEC-3F (Homo sapiens) (Q8IUX4 whole entry, looked up): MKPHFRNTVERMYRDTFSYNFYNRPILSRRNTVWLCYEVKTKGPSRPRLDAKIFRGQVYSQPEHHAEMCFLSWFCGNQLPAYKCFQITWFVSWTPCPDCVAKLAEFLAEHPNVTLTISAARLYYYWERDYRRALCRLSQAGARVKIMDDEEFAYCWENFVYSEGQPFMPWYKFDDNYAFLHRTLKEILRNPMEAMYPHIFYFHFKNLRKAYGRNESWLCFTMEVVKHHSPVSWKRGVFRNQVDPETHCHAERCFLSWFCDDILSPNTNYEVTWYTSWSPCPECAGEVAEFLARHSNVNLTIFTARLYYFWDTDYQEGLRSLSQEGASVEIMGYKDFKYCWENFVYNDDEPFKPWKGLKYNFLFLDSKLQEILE
row,SMILES,Potency
1,O=[N+]([O-])c1ccc(C2=NN(c3ccccc3)C(c3ccco3)C2)cc1 (stereo unspecified),1.58 µM (active)
2,Cc1ccc(N2C(=O)c3cccc4c(N5CCN(C)CC5)ccc(c34)C2=O)c2cccnc12,14 µM (active)
3,CN1CCc2c(sc(NC(=O)CSc3ccc(F)cc3)c2-c2nc3ccccc3s2)C1,14.6 µM (active)
4,CC#Cc1cc2c(cc1O)CCC1C2CCC2(C)C(O)CCC12 (stereo unspecified),5.59 µM (active)
5,Cc1ccc(Cl)cc1NC(=O)Nc1cn(CC(C)C)c(=O)c2ccccc12,inactive
6,CCN(CC)c1ccc(/C=C/c2ccncc2)cc1,13 µM (active)
7,COc1ccc2c(C)cc(SCC(=O)N(C)C3CCS(=O)(=O)C3)nc2c1 (stereo unspecified),inactive
8,Cc1sc2ncnc(SCC(=O)NC(C)(C)C)c2c1C,inactive
9,COc1cc(/C=C(\C#N)c2nc3ccccc3[nH]2)ccc1O,inactive
10,CCNc1ccc(Br)cc(C(=O)/C=C/c2ccc3c(c2)OCO3)c1=O,18.4 µM (active)
11,O=Cc1s/c(=N\S(=O)(=O)c2ccccc2)n(CCCCl)c1Cl,5.8 µM (active)
12,CCOc1cc(/C=C(/C#N)C(=O)Nc2ccc(O)cc2)cc(Br)c1O,15.8 µM (active)
13,O=C(NCc1cccs1)C1CCN(c2ccc(S(=O)(=O)N3CCOCC3)cc2Cl)CC1,2.8 µM (active)
14,O=C(NC(=S)Nc1c(Cl)cc(Cl)cc1Cl)c1ccccc1,inactive
15,CC1Sc2ccc(C(=O)NCc3ccccn3)cc2NC1=O (stereo unspecified),inactive
16,CC(=O)Nc1ccc(Nc2c3c4c(cccc4n(C)c2=O)C(=O)c2ccccc2-3)cc1,inactive
17,CC(C)(C)c1ccc(-c2csc(NC(=O)CN3C(=O)NC4(CCCCC4)C3=O)n2)cc1,inactive
18,O=C(OCCC12CC3CC(CC(C3)C1)C2)c1ccc(NCc2cc(O)ccc2O)cc1,15.8 µM (active)
19,Cc1cc(C)cc(Oc2nc(C(F)(F)F)nc3ccccc23)c1,11.2 µM (active)
20,NNC(=S)Nc1c(F)cc(F)cc1Br,inactive
21,CNC(=S)N/N=C/c1ccc(N2CCOCC2)s1,inactive
22,Nc1ccccc1C=C1Cc2ccccc2C1=O,16.4 µM (active)
23,CCC(=O)Nc1ccccc1-c1nc2ccccc2n(C(C)C(=O)Nc2ccc(OC)cc2)c1=O (stereo unspecified),16.4 µM (active)
24,O=C(CCl)N1c2ccccc2Oc2ccc3ccccc3c21,14 µM (active)

row,SMILES,Potency
1,CCOC(=O)C1=C(Cc2ccc(F)cc2)C(=O)c2ccccc2C1=O,16.4 µM (active)
2,O=C(CSc1nc2ccccc2s1)c1cc2ccccc2o1,inactive
3,COc1cccc(-c2ccc3c(N)c(C(=O)c4ccc(Br)cc4)sc3n2)c1,23.1 µM (active)
4,CN1/C(=C\C=C2/SC(=S)NC2=O)C(C)(C)c2ccccc21,3.96 µM (active)
5,COc1cc(-c2noc(C)c2/C=C/c2cccc([N+](=O)[O-])c2)cc(OC)c1OC,1.58 µM (active)
6,O=C(c1ccccc1F)n1c2c(c3ccccc31)CCCC2,11.2 µM (active)
7,Cc1noc(C)c1COc1ccc(C(=O)NNC(=O)c2ccccc2F)cc1,9.94 µM (active)
8,c1ccc2c(c1)Cc1cc3ccccc3nc1-2,9.2 µM (active)
9,Cc1cccc(C)c1OCC(=O)N/N=C/c1ccc2c(c1)OCO2,3.53 µM (active)
10,CC(C)(C)c1ccc(Cn2c(=O)cnc3ccccc32)cc1,inactive
11,Cc1nnc(NC(=O)c2sc3nc(-c4cccs4)cc(C(F)(F)F)c3c2N)s1,6.51 µM (active)
12,COCCNC(=S)NN=C1CCCCCC1,inactive
13,O=C(/C=C/c1ccco1)N1CCc2ccccc21,inactive
14,CCCCCCN1C[C@H](O)[C@@H](n2cc(COC(=O)c3ccccc3)nn2)C[C@@H]1c1ccc(C)cc1,inactive
15,O=C(Nc1ncc(Cc2ccc(SC(F)F)cc2)s1)c1ccccc1,2.23 µM (active)
16,CCOc1ccccc1Oc1nc(C)nc2c1oc1ccccc12,2.31 µM (active)
17,CN(C)C=Nc1c(Br)cc(Br)c2nonc12,9.2 µM (active)
18,Nc1nn(-c2ccccc2)c(N)c1N=Nc1ccccc1,2.23 µM (active)
19,COc1ccc(NC(=O)c2cc(-c3ccccc3OC)on2)cc1,6.27 µM (active)
20,O=C(c1cc(-c2ccncc2)nc2ccccc12)N1CCN(c2ccccn2)CC1,6.27 µM (active)
21,COc1ccccc1-c1noc(-c2ccc(NCc3ccco3)c([N+](=O)[O-])c2)n1,18.4 µM (active)
22,CC(C)=CCn1c2ccc(NC(=O)NCc3ccc(F)cc3)cc2c(=O)n1C,3.14 µM (active)
23,CCOC(=O)N1CCC(Nc2nc3ccccc3nc2NS(=O)(=O)c2ccc(Cl)cc2)CC1,23.1 µM (active)
24,Cn1cc(/C=C2\SC(=S)N(NC(=O)c3cccc(Cl)c3)C2=O)c2ccccc21,16.4 µM (active)

row,SMILES,Potency
1,Cn1nnc2c[n+](CC(=O)c3ccc(Cl)cc3)cc(Br)c21,17.7 µM (active)
2,C(=C\c1c[nH]c2ccccc12)/c1nccc2ccccc12,18.4 µM (active)
3,COc1ccc2c(c1)N(C)/C(=C/c1cccc[n+]1C)S2,14 µM (active)
4,CN(C)c1ccc(/C=C/c2ccnc3c(Cl)cccc23)cc1,9.2 µM (active)
5,Cc1cc([N+](=O)[O-])ccc1-c1ccc(/C=N/NC(=O)c2ccc(Br)o2)o1,20.6 µM (active)
6,CN(C)c1ccc(/C=C/c2ccnc3ccccc23)cc1C=O,6.51 µM (active)
7,COc1cc(CNCCSc2nnnn2C)ccc1OCc1c(F)cccc1Cl,inactive
8,CCC(C)Sc1ccc(-c2nc3cc(C)ccn3c2NC2CCCCC2)cc1 (stereo unspecified),inactive
9,Cc1ccc(C)c(NC(=O)Cn2cc(S(=O)(=O)Cc3cccc(Cl)c3)c3ccccc32)c1,6.51 µM (active)
10,COc1cc(Nc2nc3ccccc3n3nnnc23)cc(OC)c1OC,13 µM (active)
11,Fc1cccc(F)c1/C=N/NC(=S)Nc1cccnc1,inactive
12,CN(C)c1ccc(/C=C(\C#N)C(=O)Nc2nc3c(s2)CCN(Cc2ccccc2)C3)cc1,0.396 µM (active)
13,COc1cc(/C=C(/C#N)c2nc3ccccc3[nH]2)ccc1OCC(=O)Nc1ccccc1C(C)C,13 µM (active)
14,COc1ccc(-c2n[nH]c(C)c2-c2ccc(OC)c(OC)c2)c(O)c1,7.9 µM (active)
15,COc1ccc2c(C)cc(SCC#N)nc2c1,16.4 µM (active)
16,CC(=O)c1sc2nc(-c3cccs3)cc(C(F)(F)F)c2c1N,16.4 µM (active)
17,COc1cc(C(=O)N/N=C/C2CC=CCC2)cc(OC)c1OC (stereo unspecified),inactive
18,COc1ccc(-c2ccc3c(c2)S(=O)(=O)c2cccc(C(=O)NCc4cccc(OC(F)(F)F)c4)c2C3=O)cc1OC,3.66 µM (active)
19,O=C(N/N=C/c1ccc2c(c1)OCO2)c1cc(-c2ccncc2)nc2ccccc12,6.27 µM (active)
20,CN1C(=O)/C(=C\c2ccc(N(C)C)cc2)OC1=S,1.98 µM (active)
21,CC(=O)c1cc(NC(=O)c2ccc(Cl)cc2)c(=O)oc1/C=C/N(C)C,6.27 µM (active)
22,CN(C)c1ccc(C2C=C(c3ccccc3)Nc3nnnn32)cc1 (stereo unspecified),16.4 µM (active)
23,CCn1c(O)c(/C=N/NC(=O)c2ccncc2)c(=O)n(CC)c1=S,inactive
24,COc1cccc(C2=CC(c3cccs3)n3nnnc3N2)c1 (stereo unspecified),5.59 µM (active)

row,SMILES,Potency
1,Cn1c(=S)c2[nH]c(SCCN3CCCC3)nc2n(C)c1=O,inactive
2,CCCCn1c(N)c(N(Cc2ccccc2OC)C(=O)c2ccc([N+](=O)[O-])s2)c(=O)[nH]c1=O,inactive
3,CCOc1cc(C#N)c(NC(=O)c2cccnc2)cc1OCC,3.53 µM (active)
4,Nc1ccc2nc(-c3ccccc3)c(-c3ccccc3)nc2c1,inactive
5,COc1cc(C2c3cc4c(cc3OC(C)(N3CCCC3)C2C)OCO4)cc(OC)c1OC (stereo unspecified),1.25 µM (active)
6,COc1ccc(Cn2c(C)nc3c(c2=O)c2nc4ccccc4nc2n3Cc2ccco2)cc1,18.4 µM (active)
7,COCCCNC(=S)N/N=C/c1cccc(OC)c1O,inactive
8,Fc1ccc(CNc2nc3ccccc3n3nnnc23)cc1,11.6 µM (active)
9,COc1cc2nc(/C=C/c3ccc(N(C)C)cc3)sc2cc1SC,11.6 µM (active)
10,COCCNC(=S)N/N=C(\C)c1ccc(OC(F)F)cc1,inactive
11,CC[n+]1ccc(/C=C/c2c[nH]c3ccccc23)cc1,1.84 µM (active)
12,COc1ccc(CCNC(=O)CC2(CC3=NS(=O)(=O)c4ccccc4N3)CCCC2)cc1OC,inactive
13,CCS(=O)(=O)N1N=C(c2cccc(NS(C)(=O)=O)c2)CC1c1ccc(C)cc1 (stereo unspecified),18.4 µM (active)
14,COc1cccc(/C=N/NC(=O)c2[nH]nc3c2CCc2ccccc2-3)c1,2.5 µM (active)
15,COc1cc(/C=C/C(=O)c2ccc3c(c2)OCCO3)cc(Br)c1OCC(=O)N(C)C,14 µM (active)
16,NC(=O)c1ccccc1NC(=S)NC(=O)CCc1ccccc1,9.94 µM (active)
17,CCN(CC)c1ccc2cc(-c3nc4sc5c(c4c(=O)[nH]3)CCC(C(C)(C)C)C5)c(=O)oc2c1 (stereo unspecified),inactive
18,CC(/C=N/NC(=O)c1cccc(F)c1)=C\c1ccccc1,12.5 µM (active)
19,Cc1ccc2nc3sc(C(=O)N4CCCc5ccccc54)c(N)c3cc2c1,12.5 µM (active)
20,Nc1c(C(=O)N/N=C/c2ccccc2Cl)oc2nc(-c3ccccc3)cc(-c3ccco3)c12,10.3 µM (active)
21,C=CCNC(=S)N/N=C(\C)c1ccc(OC)cc1,inactive
22,NN=C1c2ccccc2C(=O)C1C(=O)C(c1ccccc1)c1ccccc1 (stereo unspecified),12.5 µM (active)
23,COc1ccc2nc3ccccc3nc2c1NC(=O)c1ccc(Br)cc1,16.4 µM (active)
24,CCn1c2ccccc2c2cc(NC(=O)CNCc3ccccc3OC)ccc21,4.98 µM (active)
